Most compounds without a hit are left out; they make up all but 3.4% or so of the library.
ERb SRC1 inh – blocks coactivator binding to human estrogen receptor beta; inhibition, % at 25.6 µM; 86,000 tested, 1.3% active; Q92731; TR-FRET ER-beta LBD / SRC1-Cy5 peptide binding; receptor agonist-loaded with 1 µM estradiol;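 active = compounds whose percent inhibition of the receptor-coactivator binding signal exceeds about 50% in the single-dose screen, limit read from the data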
ERa coact pot – ER-alpha (human) coactivator binding potentiation. P03372. TR-FRET ERalpha-LBD/SRC-Cy5 coactivator binding, 2 h; 100 = basal binding, no effect. coactivator binding (% of control), % at 25.6 µM. 86,000 tested, 1.3% active. AID 639; in the data active = activity above about 200%;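 also: binding measured in presence of low estradiol as agonist stimulus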
FAK inh – FAK (human) kinase inhibition; biochemical FAK kinase activity assay; inhibition, %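 (tested at 7 µM)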; 97,000 tested, 0.84% active
LYP inh 2 – LYP (human) phosphatase inhibition. inhibition, % at 2 µM. 96,000 tested, 0.21% active. recombinant LYP catalytic domain, DiFMUP fluorescence. AID 640. Q9Y2R2;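 active = inhibition at 2 µM at or above a set limit, the screen mean plus 3 SD, cut at about 24% in these data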
ERa SRC1 inh – blocks coactivator binding to human estrogen receptor alpha. P03372. TR-FRET ER-alpha LBD / SRC-1 peptide, estradiol-bound. inhibition, % at 25.6 µM. 86,000 tested, 1.7% active. AID 629; in the data active = inhibition above about 50%
LYP act – activators of human LYP (PTPN22) phosphatase | AID 697 | 96,000 tested, 0.11% active | recombinant LYP, DiFMUP fluorescence; 0 = plate median, 100 = signal doubled | Q9Y2R2 | activation, % at 2 µM;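 active = activation at 2 µM above a set limit, the mean plus 5 SD, cut at about 37% in these data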
FAK inh conf – FAK (human) inhibition confirmed | FAK kinase biochemical inhibition assay | shares compounds with FAK inh | inhibition, % at 7 µM | 750 tested, 28% active
A number is an active result; – = inactive; · = no result given; [ ] = another dose, or the depositor's remark. Rule as the data show it, unless noted: active = inhibition above about 19%; inactive = the rest.

SMILES	ERb SRC1 inh	ERa coact pot	FAK inh	LYP inh 2	ERa SRC1 inh	LYP act	FAK inh conf
CCc1nc(SCC(=O)NNC(=O)C2CCCCC2)c2ccccc2n1	·	·	36	–	·	–	20
CCCCCCCCc1nnc(NC(=O)c2ccco2)s1	–	–	–	–	–	–	·
CCOc1ccc(-n2nc3ccc(NC(=O)c4ccc5c(c4)OCCO5)cc3n2)cc1	–	–	–	–	–	–	·
COc1cccc(-c2cn3nc4c(nc3n2)CCCC4)c1	–	–	27	–	–	–	–
CCN1CCc2c(sc(N)c2C#N)C1	77[fluorescence artefact?]	–	26	–	65[fluorescence artefact?]	–	19
O=C(COc1cccc2ccccc12)NNC(=O)c1cccs1	·	·	–	–	·	–	·
O=C(CN(Cc1ccc2c(c1)OCO2)C(=O)CSc1nc2ccccc2o1)NC1CCCCC1	–	–	–	–	–	–	·
CC(=O)N(Cc1c(C#N)c2ccccc2n1C)c1ccccc1	–	–	–	–	–	–	·
Cc1ccccc1-n1c(SCc2ccccn2)nc2n[nH]c(C)c2c1=N	·	·	30	–	·	–	–
CCCCn1c(NC(=O)c2ccccc2Cl)c(C#N)c2nc3ccccc3nc21	–	–	28	–	–	–	–
COc1cc(Nc2nc3ccccc3n3nnnc23)cc(OC)c1OC	–	–	–	–	–	–	·
CCOC(=O)C(C(=O)N(C)C)c1ncc(C(F)(F)F)cc1Cl (configuration not stated)	·	·	78	–	·	–	–
Cc1ccc(NC(=O)CN2C(=O)S/C(=C/c3ccc(-c4cc(C(=O)O)ccc4C)o3)C2=O)cc1C	72.6	237.1[fluorescence artefact?]	75.1	34.8	66.1	–	–
COC(=O)c1sc2cnccc2c1N	–	–	24.3	–	–	–	–
O=C(CCSc1ccccc1)Nc1nc2c(s1)COc1ccccc1-2	–	–	–	–	–	–	·
Cn1cnc2cc(NC(=O)c3ccco3)ccc21	–	–	–	–	–	–	·
Cc1cc(N)ccc1-n1c(C)ccc1C	–	–	·	·	–	·	·
COC(=O)c1sccc1-c1ccc(C(=O)Nc2cccc(Cl)c2)o1	·	·	26	–	·	–	–
CCOc1ccc2nc(NC3=NC(C)(C)C=C(C)N3)nc(C)c2c1	·	·	–	–	·	–	·
COc1cccc(C(=O)NC2CC3CCCC(C2)N3CC(=O)Nc2ccc(N(C)C)cc2)c1 (configuration not stated)	–	–	–	–	–	–	·
CC(C)(C)C(=O)Nc1nc2c(s1)COc1ccccc1-2	–	–	45	–	–	–	30
CCCc1nc2sc3ccccc3c(=O)c2c(=O)n1Cc1ccco1	64	–	22	–	70[fluorescence artefact?]	–	–
COc1ccc(-c2coc3cc4oc(=O)cc(C)c4cc23)cc1F	·	·	36	–	·	–	23
CCCNC(=O)c1ccccc1NC(=O)c1ccc(CSc2ccccc2)cc1	·	·	–	–	·	–	·
Cc1ccc(-c2nc3ccccc3s2)cc1NC(=O)c1cc(-n2cnnc2)ccc1Cl	·	·	29	–	·	–	–
SMILES	ERb SRC1 inh	ERa coact pot	FAK inh	LYP inh 2	ERa SRC1 inh	LYP act	FAK inh conf
COc1ccc(-c2nn(C)c(=O)c3ccccc23)cc1CNC(=O)CN1CCOCC1	–	–	–	–	–	–	·
N#Cc1cc(C#N)c(N2CCN(c3ccccn3)CC2)nc1N	·	·	–	–	·	–	·
CN(C)c1nc(-c2ccccc2)c2cnn(Cc3ccccc3)c2n1	–	–	–	–	–	–	·
O=C(CSc1nc2ccccc2c(=O)n1CCCC(=O)N1CCCC1)NCc1ccco1	–	–	–	–	–	–	·
COc1ccc(OC)c(C(=O)c2ccc(C(=O)N3CCCCC3)cc2)c1	–	–	–	–	–	–	·
COc1ccc2nc(NC(=O)c3cccc(OCc4c(C)noc4C)c3)sc2c1	–	–	·	·	–	·	·
COc1ccc2oc(=O)c(-c3nnc(NCc4ccco4)s3)cc2c1	57[fluorescence artefact?]	–	21	–	–	–	–
Cc1nnc(SCc2ccc3c(c2)OCO3)s1	–	–	–	–	–	–	·
CCOc1ccc(-c2nnc3sc(COc4ccc(Cl)cc4)nn23)cc1	–	–	21	–	–	–	–
COc1cccc(CNC(=O)C(=O)NCC2CCCO2)c1 (configuration not stated)	–	–	–	–	–	–	·
COC(=O)c1ccccc1S(=O)(=O)Nc1ccc2cn[nH]c2c1	–	–	20	–	–	–	–
O=c1[nH]ncc2c3ccccc3n(Cc3ccccc3)c12	·	·	20.0	–	·	–	–
NC(=O)c1sc2nc3c(c(-c4ccco4)c2c1N)CCC3	54[fluorescence artefact?]	–	34	–	–	–	20
CSc1nc(NCC(C)C)c2c3c(sc2n1)CN(C)CC3	·	·	–	–	·	–	·
CCOc1ccccc1NC(=O)CSc1nnc(-c2ccccc2Cl)n1Cc1ccco1	–	–	–	–	–	–	·
C[N+]1(C)CCC(=C2c3ccccc3CC(=O)c3sccc32)CC1	–	–	27.4	–	–	–	–
COCCNC(=O)C(c1ccc(C)o1)N(C(=O)c1snc(C(N)=O)c1N)c1ccc(C)c(C)c1 (configuration not stated)	–	–	23.0	–	–	–	–
O=C(c1ccccc1[N+](=O)[O-])N1CCC(Cc2ccccc2)CC1	·	·	–	–	·	–	·
CC(C)(C)C(=O)c1sc(Nc2ccccc2)nc1N	–	–	32	–	–	–	–
COC(=O)c1cc(OC)c(OC)cc1NC(=O)c1c(-c2ccccc2Cl)noc1C	–	–	–	–	–	–	·
Cc1ccc(C(=O)OCc2cn3ccccc3n2)cc1	–	–	·	·	–	·	·
Nc1ccc(-n2cnc3cc([N+](=O)[O-])ccc32)cc1	·	·	26	–	·	–	–
CC(C)COC(=O)c1ccc2c(c1O)C(=O)c1ccccc1C2=O	–	–	–	–	–	–	·
CC1(c2ccc3noc(-c4ccc(F)cc4)c3c2)OCCO1	–	–	–	–	–	–	·
Cc1cc(-c2csc(NC(=O)c3ccc(=O)n(C)n3)n2)c(C)n1CC1CCCO1 (configuration not stated)	–	–	22	–	–	–	–
Cc1nnc(NC(=O)CSc2nc(C(C)C)nc3ccccc23)s1	·	·	46	–	·	–	23
CCCCNC(=O)CSc1nnc(-c2c[nH]c3ccccc23)n1CC1CCCO1 (configuration not stated)	·	·	–	–	·	–	·
CC(C)OC(=O)CC12CN(C)CC(CC(=O)OC(C)C)(CN(C)C1)C2=O	–	–	–	–	–	–	·

Bioassay records: PubChem, several laboratories
